This is one part of the list. Entries that show only a call come without a potency. Inconclusive results are not listed. The source made the active and inactive calls. Calls follow the shape of the dose curve; as a rule, active = well fitted curve in the direction sought with a large enough effect; inconclusive = small, poorly fitted or top-dose-only effect, or another doubt; inactive = no such curve, though single readings can be large; an effect the other way counts as inactive or inconclusive.
Target: Endonuclease 4 (Escherichia coli (strain K12)) (UniProt P0A6C1)
Test: Counterscreen for APE1 Inhibitors: qHTS Assay for Inhibitors of Endonuclease IV (AID 2565)
Settings: E. coli Endo IV, fluorogenic AP-site DNA cleavage; series mostly up to 27.1 µM
Outline: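 Read-out: fluorescence rise (ex 525/em 598 nm) from incision of a TAMRA/BHQ-2 double-stranded THF abasic-site substrate (50 nM), measured kinetically; third-minus-first read difference gave reaction progress. Enzyme 2 nM.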

| SMILES | outcome |
| --- | --- |
| O=C(CN1CCN(S(=O)(=O)/C=C/c2ccccc2)CC1)NC(=O)NCc1ccco1 | inactive |
| CC(C)(C)C(=O)OCc1nc(-c2ccc(O)c(O)c2)cs1 | inactive |
| N#Cc1ccccc1CN1C(=O)S/C(=C/c2cccn2-c2cccc(C(=O)O)c2)C1=O | inactive |
| O=C(Cc1ccc(S(=O)(=O)N2CCOCC2)s1)NCCC(c1ccccc1)c1ccccc1 | inactive |
| COc1cc([C@H](Cc2ccccc2)NC(C)=O)oc(=O)c1 | inactive |

Target: DNA repair nuclease/redox regulator APEX1 (Homo sapiens) (UniProt P27695)
Test: Confirmation qHTS Assay for Inhibitors of the Human Apurinic/apyrimidinic Endonuclease 1 (APE1) (AID 2572); also: nearly all actives have a fitted effect of over 30% in size; also: potency is read from the fitted curve at half-maximal effect;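 as to activity change, negative = inhibition: fluorescence gain from purified APE1 cutting a TAMRA/BHQ-2 THF abasic duplex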
Settings: purified APE1, fluorogenic abasic-site DNA cleavage; series mostly up to 57.1 µM
Outline: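 APE1 preincubated 15 min RT with compound; 50 nM TAMRA/BHQ-2 THF-abasic duplex added; kinetic fluorescence, 3 reads at 60 s intervals, Ex 525/Em 598; progress = read 3 minus read 1.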

Chain of DNA repair nuclease/redox regulator APEX1 (Homo sapiens) (P27695 whole entry, looked up): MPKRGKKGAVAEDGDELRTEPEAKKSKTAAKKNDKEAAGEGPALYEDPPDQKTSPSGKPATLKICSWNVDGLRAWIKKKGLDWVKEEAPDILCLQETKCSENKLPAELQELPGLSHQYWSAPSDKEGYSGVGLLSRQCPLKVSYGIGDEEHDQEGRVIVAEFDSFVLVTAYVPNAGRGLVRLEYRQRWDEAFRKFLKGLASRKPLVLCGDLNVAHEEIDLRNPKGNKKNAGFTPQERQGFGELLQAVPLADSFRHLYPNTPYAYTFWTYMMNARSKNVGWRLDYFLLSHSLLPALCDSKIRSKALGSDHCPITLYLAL

| SMILES | Potency |
| --- | --- |
| CC(=O)NS(=O)(=O)c1ccc(NC(=O)C2C3C=CC(C3)C2C(=O)O)cc1 (stereo unspecified) | inactive |
| CC(C)(C)C(=O)OCc1nc(-c2ccc(O)c(O)c2)cs1 | 11.2 µM (active) |
| N#Cc1ccccc1CN1C(=O)S/C(=C/c2cccn2-c2cccc(C(=O)O)c2)C1=O | 14.1 µM (active) |
| CCOCN(C(=O)Cn1c(C(C)O)nc2ccccc21)c1c(C)cccc1CC (stereo unspecified) | inactive |
| COc1ccc(NC(=O)CSc2nc(NS(=O)(=O)c3ccc(C)cc3)cc(=O)[nH]2)cc1 | 39.8 µM (active) |
| O=C(NCc1ccccn1)c1ccc2nc(-c3ccco3)c(-c3ccco3)nc2c1 | 8.91 µM (active) |

Tested on: not listed separately
Test: qHTS Assay for Inhibitors of Fructose-1,6-bisphosphate Aldolase from Giardia Lamblia: Giardia lamblia growth inhibition (AID 2785); also: nearly all actives have a fitted effect of over 70% in size; also: potency is read from the fitted curve at half-maximal effect
Settings: Giardia lamblia trophozoite growth inhibition; series mostly up to 57.5 µM
Outline: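 G. lamblia WB trophozoites (100 cells/well) were grown with compound at 37C for 48 h in modified TYI-S-33 medium, pH 7.0. Growth was measured by ATPlite luminescence after 20 min at room temperature.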

| SMILES | activity change, negative = inhibition | Potency |
| --- | --- | --- |
| O=C(Nc1nnc(-c2ccco2)o1)c1ccc(S(=O)(=O)N2CCOCC2)cc1 | 7.93% [at 10.4 µM] (inactive) |  |
| Cc1cc(C)n(-c2ccc(Cl)c(C(=O)O)n2)n1 |  | inactive |
| Cc1cc(C)nc(N/N=C/c2ccc([N+](=O)[O-])o2)n1 |  | 3.16 µM (active) |
| O=C(CSc1cccc[n+]1[O-])c1ccc(-c2ccccc2)cc1 |  | inactive |
| O=C(CN1C(=O)COc2ccccc21)Nc1ccc(F)cc1 |  | inactive |

Tested on: not listed separately
Test: qHTS Assay for Inhibitors of Fructose-1,6-bisphosphate Aldolase from Giardia Lamblia: Mammalian cellular toxicity (AID 2786);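 also: compound exposure lasted 48 h before reading; nearly all actives have a fitted effect of over 60% in size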; also: potency is read from the fitted curve at half-maximal effect
Settings: mammalian cell viability counter-screen; series mostly up to 57.5 µM
Outline: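 CHO cells seeded at 250 cells/well with pin-tool-added compound, incubated 48 h at 37 °C, 5% CO2. Viability read as ATP content by ATPlite luminescence after 20 min.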

| SMILES | Potency |
| --- | --- |
| O=C(O)Cn1c(Cc2ccccc2)nc2ccccc21 | inactive |
| CCS(=O)(=O)c1cc([N+](=O)[O-])c(Sc2ccccc2N)s1 | inactive |
| CSc1n[nH]c(=S)n1N | inactive |
| Clc1cccc(CN2COc3c(cc(Cl)c4cccnc34)C2)c1 | 20 µM (active) |
| COc1ccc(C(=O)NC(=S)N2CCCCC2c2cccnc2)cc1OC (stereo unspecified) | inactive |
| COc1ccc(Cl)cc1C(=O)NNC(=O)c1nc2nc(C)cc(C)n2n1 | inactive |
| O=c1nc(N/N=C/c2ccco2)cn[nH]1 | inactive |
| Oc1ccc2ccccc2c1N=Nc1nccs1 | 10 µM (active) |
| Cc1cccc(C)c1OCCN1CCOCC1 | inactive |
| C=CCNC(=S)/N=c1/ccccn1Cc1ccccc1 | inactive |
| Cc1nc2ccc(NC(=S)N3CCC(C)CC3)cc2nc1C | inactive |
| Cc1ccc(OCCCCc2c(C)n[nH]c2C)cc1 | inactive |
| Cc1cc(C)nc(N/N=C/c2ccc([N+](=O)[O-])o2)n1 | inactive |
| Cc1nc(N2CCOCC2)sc1C(=O)NN | inactive |
| COc1ccc(N=Nc2c(-c3ccc(OC)cc3)[nH]oc2=O)cc1 | inactive |
| O=[N+]([O-])c1ccc2nc(-c3ccccn3)[nH]c2c1 | 25.1 µM (active) |
| Cc1cc(C)c2c(=O)[nH]c(SCC(=O)Nc3ccc(Br)cc3)nc2n1 | inactive |
| Cc1cccc(-c2nnc(SCC(=O)O)n2Cc2ccccc2)c1 | inactive |
| Cn1nnc(NC(=S)NC(=O)c2ccccc2)n1 | inactive |

Target: Fructose-bisphosphate aldolase (Giardia intestinalis (strain ATCC 50803 / WB clone C6)) (UniProt A8B2U2)
Test: qHTS Assay for Inhibitors of Fructose-1,6-bisphosphate Aldolase from Giardia Lamblia: Primary screen confirmation (AID 2787);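 also: aldolase product measured through coupled diaphorase step turning resazurin into fluorescent resorufin; nearly all actives have a fitted effect of over 45% in size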
Settings: purified Giardia aldolase enzyme activity; series mostly up to 57.5 µM
Outline: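 FBPA (40 nM in enzyme reagent, with 30 uM ZnCl2) was preincubated 10 min at RT with compound up to 57.5 uM final. Substrate plus coupled detection system was then added, and fluorescence (525/598 nm) was read after 20 min at RT.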

Chain of Fructose-bisphosphate aldolase (Giardia intestinalis (strain ATCC 50803 / WB clone C6)) (A8B2U2 whole entry, looked up): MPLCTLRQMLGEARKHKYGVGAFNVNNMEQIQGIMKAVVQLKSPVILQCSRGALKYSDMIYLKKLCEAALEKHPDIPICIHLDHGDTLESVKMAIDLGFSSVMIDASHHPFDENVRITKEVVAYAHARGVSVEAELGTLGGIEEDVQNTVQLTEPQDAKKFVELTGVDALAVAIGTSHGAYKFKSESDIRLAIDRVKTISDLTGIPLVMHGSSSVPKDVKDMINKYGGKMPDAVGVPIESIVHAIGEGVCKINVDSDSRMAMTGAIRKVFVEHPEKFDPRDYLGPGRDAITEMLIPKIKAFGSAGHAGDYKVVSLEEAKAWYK

| SMILES | outcome |
| --- | --- |
| O=C(O)Cn1c(Cc2ccccc2)nc2ccccc21 | inactive |
| O=C1CCCN1CCCNC(=S)Nc1ccc(F)c(Cl)c1 | inactive |
| CCS(=O)(=O)c1cc([N+](=O)[O-])c(Sc2ccccc2N)s1 | inactive |
| CNC(=S)N/N=C/c1ccc(N2CCOCC2)s1 | inactive |
| C/C(=N\NC(N)=S)c1cccnc1 | inactive |
| Cc1cc(C)n(-c2ccc(Cl)c(C(=O)O)n2)n1 | inactive |
| O=c1[nH]c(=S)[nH]c2[nH]c(=S)[nH]c12 | inactive |
| Cc1ccc(OCCCCc2c(C)n[nH]c2C)cc1 | inactive |
| O=C(NC(=S)Nc1ncccn1)c1ccccc1Br | inactive |
| Cc1ccc(S(=O)(=O)NNC(=S)NC(C)(C)C)cc1 | inactive |
| Cc1nnc(SCC2=C(C(=O)O)N3C(=O)C(NC(=O)Cn4nc(C)c(Cl)c4C)C3SC2)s1 (stereo unspecified) | inactive |

Target: Fructose-bisphosphate aldolase A (Oryctolagus cuniculus) (UniProt P00883)
Test: qHTS Assay for Inhibitors of Fructose-1,6-bisphosphate Aldolase from Giardia Lamblia: Rabbit FBPA Selectivity (AID 2794); also: nearly all actives have a fitted effect of over 60% in size
Settings: Rabbit muscle FBPA enzyme inhibition, selectivity counter-screen; series mostly up to 57.5 µM
Outline: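 Each compound, dosed at up to 57.5 uM final, was first mixed with coupling enzyme reagent for 10 min. Aldolase substrate and the AmpLite Red coupling system then ran 20 min at RT before a single fluorescence read.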

Chain of Fructose-bisphosphate aldolase A (Oryctolagus cuniculus) (P00883 whole entry, looked up): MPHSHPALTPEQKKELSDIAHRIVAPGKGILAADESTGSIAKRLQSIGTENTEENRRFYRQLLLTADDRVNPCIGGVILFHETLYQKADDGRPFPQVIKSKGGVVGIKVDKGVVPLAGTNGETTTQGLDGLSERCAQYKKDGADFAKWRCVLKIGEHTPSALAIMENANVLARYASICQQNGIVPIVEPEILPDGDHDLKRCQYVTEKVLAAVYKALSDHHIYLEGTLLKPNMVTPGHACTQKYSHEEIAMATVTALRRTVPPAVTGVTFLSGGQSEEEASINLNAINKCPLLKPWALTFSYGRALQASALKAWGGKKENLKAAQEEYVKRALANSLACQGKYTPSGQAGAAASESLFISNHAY

| SMILES | outcome |
| --- | --- |
| Cc1cc(C)n(-c2ccc(Cl)c(C(=O)O)n2)n1 | inactive |
| COc1ccc(N=Nc2c(-c3ccc(OC)cc3)[nH]oc2=O)cc1 | inactive |
| O=[N+]([O-])c1ccc2nc(-c3ccccn3)[nH]c2c1 | inactive |
| Cn1nnc(NC(=S)NC(=O)c2ccccc2)n1 | inactive |

Tested on: not listed separately
Test: qHTS Assay for Inhibitors of Fructose-1,6-bisphosphate Aldolase from Giardia Lamblia: Coupling assay counterscreen confirmation (AID 2795); also: nearly all actives have a fitted effect of over 55% in size
Settings: GAPDH coupling enzyme counterscreen, biochemical; series mostly up to 57.5 µM
Outline: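 Primary-screen hits were tested against the coupling system alone (GAPDH-based, glyceraldehyde-3-phosphate), without aldolase. Compounds at up to 57.5 uM final were preincubated 10 min at RT with coupling enzymes, then substrate/detection mix (AmpLite Red) was added for 20 min at RT; fluorescence read at 525/598 nm.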

| SMILES | outcome |
| --- | --- |
| O=C(O)Cn1c(Cc2ccccc2)nc2ccccc21 | inactive |
| CCS(=O)(=O)c1cc([N+](=O)[O-])c(Sc2ccccc2N)s1 | inactive |
| CSc1n[nH]c(=S)n1N | inactive |
| Cc1cccc(C)c1OCCN1CCOCC1 | inactive |
| Cc1ccc(OCCCCc2c(C)n[nH]c2C)cc1 | inactive |
| O=C(CSc1cccc[n+]1[O-])c1ccc(-c2ccccc2)cc1 | inactive |

— PubChem BioAssay (NCATS)
